Each structure is given as a SMILES string. Records with an inconclusive call do not appear. A call without a number means that no potency is given here. Activity calls are given as the source filed them. The call rests on the fitted dose curve; in most records, active means well fitted curve in the direction sought with a large enough effect; inconclusive means small, poorly fitted or top-dose-only effect, or another doubt; inactive means no such curve, though single readings can be large; an effect the other way counts as inactive or inconclusive.

The record followed here is PubChem BioAssay (NCATS).

Chain of Ubiquitin carboxyl-terminal hydrolase 1 (Homo sapiens) (O94782 whole entry, looked up): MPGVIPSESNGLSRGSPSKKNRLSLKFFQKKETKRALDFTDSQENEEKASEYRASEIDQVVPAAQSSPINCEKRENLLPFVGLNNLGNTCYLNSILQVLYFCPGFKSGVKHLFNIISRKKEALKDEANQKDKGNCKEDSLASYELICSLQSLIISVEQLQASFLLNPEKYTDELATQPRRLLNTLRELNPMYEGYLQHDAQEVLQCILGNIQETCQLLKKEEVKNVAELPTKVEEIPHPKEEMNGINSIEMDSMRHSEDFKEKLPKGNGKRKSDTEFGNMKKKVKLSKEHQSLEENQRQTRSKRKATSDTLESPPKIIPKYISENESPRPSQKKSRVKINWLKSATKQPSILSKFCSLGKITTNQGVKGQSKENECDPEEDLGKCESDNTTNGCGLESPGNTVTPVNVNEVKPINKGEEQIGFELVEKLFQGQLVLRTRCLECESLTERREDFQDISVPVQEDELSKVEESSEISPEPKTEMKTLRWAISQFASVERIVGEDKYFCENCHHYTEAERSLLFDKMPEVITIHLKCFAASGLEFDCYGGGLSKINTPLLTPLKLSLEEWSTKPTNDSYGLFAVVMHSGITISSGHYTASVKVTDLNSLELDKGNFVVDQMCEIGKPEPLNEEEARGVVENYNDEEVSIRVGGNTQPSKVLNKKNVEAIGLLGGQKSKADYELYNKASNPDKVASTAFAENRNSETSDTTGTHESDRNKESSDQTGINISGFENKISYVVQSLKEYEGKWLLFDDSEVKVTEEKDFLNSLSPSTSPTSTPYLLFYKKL

The target of one assay is Ubiquitin carboxyl-terminal hydrolase 1 (Homo sapiens) (UniProt O94782). The experiment in a line: Inhibitors of USP1/UAF1: Pilot qHTS (AID 504865).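 Further: rhodamine fluorescence freed from ubiquitin-rhodamine substrate followed over time; top concentration of the series differs between compounds; nearly all actives have a fitted effect of over 35% in size.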 The note with it: purified USP1/UAF1, Ub-rhodamine cleavage fluorescence; series mostly up to 54.9 µM. In a few lines:
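USP1/UAF1 complex (1nM) preincubated with compound 15 min at room temperature, then Ub-Rho substrate (150nM final) added. Fluorescence read kinetically at 480/540 nm, 6 reads every 60 seconds. Buffer: 50mM HEPES pH 7.8, 0.5mM EDTA, 0.1 mg/ml BSA, 1mM TCEP, 0.01% Tween-20.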
In general terms: In qHTS, concentration-response curves come from the screen itself.
Turning to `Cc1nc2cnc(N3CCOCC3)nc2n(C[C@H]2CCCO2)c1=O`, the Potency entry was “inactive”.

In the case of `CN(C)Cc1ccccc1-c1nc(NCc2cccs2)c2ccccc2n1`, the Potency result was “inactive”.

In the case of `CN(C)c1ncc2nc(-c3ccccc3)c(=O)n(-c3ccccc3)c2n1`, the Potency entry is “inactive”.

Regarding `N#Cc1cccc(-c2nc3cnc(N4CCOCC4)nc3n(C[C@H]3CCCO3)c2=O)c1`, the Potency entry was “inactive”.

Take `COc1ccc(-c2nc3cnc(Nc4cccc(OC)c4)nc3n(C3CC3)c2=O)cc1`: the Potency entry was “inactive”.

With `CN(C)c1ncc2nc(-c3cn(C)c4ccccc34)c(=O)n(C[C@H]3CCCO3)c2n1`, the Potency entry was “inactive”.

Consider `CN(C)c1ncc2nc(-c3ccc(F)cc3)c(=O)n(C[C@H]3CCCO3)c2n1`, for which the Potency result is “inactive”.

Regarding `CN(C)Cc1ccccc1-c1cc(N(C)Cc2ccco2)ncn1`, the Potency result was “inactive”.

Turning to `CN(Cc1ccco1)c1ncncc1-c1ccccc1Cl`, the Potency entry is “inactive”.

Consider `CN1CCN(c2ncc3ncc(=O)n(C[C@H]4CCCO4)c3n2)CC1`, for which the Potency entry was “inactive”.

As to `CN1CCN(c2ncc3nc(-c4cc(F)cc(F)c4)c(=O)n(C4CC4)c3n2)CC1`, the Potency entry is “inactive”.

Consider `COCCn1c(=O)c(C)nc2cnc(Oc3ccc(OC)cc3)nc21`, for which the Potency result is “inactive”.

In the case of `CN(Cc1ccco1)c1ncncc1-c1ccoc1`, the Potency result was “inactive”.

Consider `CCNc1ncc2nc(-c3cn(C)c4ccccc34)c(=O)n(Cc3cccc(OC)c3)c2n1`, for which the Potency result was “inactive”.

As for `c1ccc(Nc2cc(-c3ccoc3)ncn2)cc1`, the Potency result was “inactive”.

In the case of `Cn1c(=O)c(-c2cccs2)nc2cnc(OCc3ccccc3)nc21`, the Potency result is “inactive”.

For `Cc1nc2cnc(N(C)C)nc2n(C[C@H]2CCCO2)c1=O`, the Potency result is “inactive”.

In the case of `O=c1c(CCc2ccccc2)nc2cnc(N3CCOCC3)nc2n1Cc1cccs1`, the Potency result is “inactive”.

`Cn1c(=O)c(-c2cc(F)cc(F)c2)nc2cnc(N3CCOCC3)nc21`: the Potency entry is “inactive”.

In the case of `O=c1cnc2cnc(N3CCOCC3)nc2n1CCc1ccccc1`, the Potency result was “inactive”.

For the compound `Cc1ccccc1-c1cc(N(C)C)ncn1`, the Potency entry is “inactive”.

Turning to `CCNc1ncc2ncc(=O)n(C3CC3)c2n1`, the Potency entry is “inactive”.

For the compound `COCCn1c(=O)c(-c2cc(F)cc(F)c2)nc2cnc(N3CCOCC3)nc21`, the Potency result is “inactive”.

On to `O=c1c(-c2ccc(F)cc2)nc2cnc(N3CCNCC3)nc2n1Cc1ccc(F)cc1`, for which the Potency result is “inactive”.

Turning to `COc1ncc2nc(-c3ccc(F)cc3)c(=O)n(C3CC3)c2n1`, the Potency entry is “inactive”.

On to `COc1ccc(-n2c(=O)c(-c3cccs3)nc3cnc(N(C)C)nc32)cc1`, for which the Potency result was “inactive”.

As for `CN(C)c1ncnc2ccc(-c3cccnc3)cc12`, the Potency entry was “inactive”.

For the compound `Cc1noc(C)c1-c1ccc2ncnc(N(C)C)c2c1`, the Potency result was “inactive”.

For `Cn1c(=O)c(-c2ccc(Cl)cc2)nc2cnc(Nc3ccccc3)nc21`, the Potency result is “inactive”.

For `CN1CCN(c2ncc3nc(-c4ccc(Cl)cc4)c(=O)n(Cc4cccs4)c3n2)CC1`, the Potency entry is “inactive”.

As for `CN1CCN(c2cc(-c3ccoc3)ncn2)CC1`, the Potency entry was “inactive”.

On to `CN(Cc1ccco1)c1ncncc1-c1cccc(C#N)c1`, for which the Potency result was “inactive”.

With `Cc1nc2cnc(N3CCN(C)CC3)nc2n(CCC#N)c1=O`, the Potency entry is “inactive”.

Turning to `COc1ccc(Oc2ncc3nc(C)c(=O)n(Cc4cccc(OC)c4)c3n2)cc1`, the Potency result is “inactive”.

In the case of `COCCn1c(=O)c(-c2ccc(Cl)cc2)nc2cnc(Oc3cccc(Cl)c3)nc21`, the Potency entry was “inactive”.

Tested on in another assay: not listed separately
The experiment in a line: Primary qHTS for small molecule stabilizers of the endoplasmic reticulum resident proteome: Secreted ER Calcium Modulated Protein (SERCaMP) assay (AID 1508630). The note with it: SH-SY5Y GLuc-SERCaMP (Gaussia luciferase released on ER calcium loss) secretion, thapsigargin, luminescence; series mostly up to 38.4 µM. In a few lines:
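The SH-SY5Y reporter protocol was run at 3 concentrations up to 38.3 uM (primary) or 11 concentrations (follow-up): 16 h compound, 100 nM thapsigargin for 4 h, then extracellular luciferase luminescence.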
For the compound `Cc1nc2cnc(N3CCOCC3)nc2n(C[C@H]2CCCO2)c1=O`, the Potency entry is “inactive”.

Regarding `CN(C)Cc1ccccc1-c1nc(NCc2cccs2)c2ccccc2n1`, the Potency result is “inactive”.

In the case of `CN(C)c1ncc2nc(-c3ccccc3)c(=O)n(-c3ccccc3)c2n1`, the Potency entry is “inactive”.

For the compound `N#Cc1cccc(-c2nc3cnc(N4CCOCC4)nc3n(C[C@H]3CCCO3)c2=O)c1`, the Potency result is “inactive”.

Turning to `COc1ccc(-c2nc3cnc(Nc4cccc(OC)c4)nc3n(C3CC3)c2=O)cc1`, the Potency result was “inactive”.

Turning to `CN(C)c1ncc2nc(-c3cn(C)c4ccccc34)c(=O)n(C[C@H]3CCCO3)c2n1`, the Potency result was “inactive”.

For the compound `CN(C)c1ncc2nc(-c3ccc(F)cc3)c(=O)n(C[C@H]3CCCO3)c2n1`, the Potency result was “inactive”.

With `CN(C)c1ccc(-c2cc(Nc3ccc(F)cc3)ncn2)cc1`, the Potency entry is “inactive”.

For the compound `COc1ncc2nc(C)c(=O)n(C3CC3)c2n1`, the Potency result is “inactive”.

Regarding `CN(C)Cc1ccccc1-c1cc(N(C)Cc2ccco2)ncn1`, the Potency entry was “inactive”.

For `CN(Cc1ccco1)c1ncncc1-c1ccccc1Cl`, the Potency entry is “inactive”.

On to `CN1CCN(c2ncc3ncc(=O)n(C[C@H]4CCCO4)c3n2)CC1`, for which the Potency entry was “inactive”.

For the compound `CN1CCN(c2ncc3nc(-c4cc(F)cc(F)c4)c(=O)n(C4CC4)c3n2)CC1`, the Potency result was “inactive”.

`COCCn1c(=O)c(C)nc2cnc(Oc3ccc(OC)cc3)nc21`: the Potency result is “inactive”.

In the case of `CN(Cc1ccco1)c1ncncc1-c1ccoc1`, the Potency result is “inactive”.

On to `CCNc1ncc2nc(-c3cn(C)c4ccccc34)c(=O)n(Cc3cccc(OC)c3)c2n1`, for which the Potency result is “inactive”.

Regarding `c1ccc(Nc2cc(-c3ccoc3)ncn2)cc1`, the Potency result is “inactive”.

Take `Cn1c(=O)c(-c2cccs2)nc2cnc(OCc3ccccc3)nc21`: the Potency entry is “inactive”.

In the case of `FC(F)(F)c1ccccc1-c1cc(NCc2ccccc2)ncn1`, the Potency result was “inactive”.

On to `Cc1nc2cnc(N(C)C)nc2n(C[C@H]2CCCO2)c1=O`, for which the Potency entry is “inactive”.

Turning to `O=c1c(CCc2ccccc2)nc2cnc(N3CCOCC3)nc2n1Cc1cccs1`, the Potency result is “inactive”.

In the case of `Cn1c(=O)c(-c2cc(F)cc(F)c2)nc2cnc(N3CCOCC3)nc21`, the Potency entry was “inactive”.

Take `O=c1cnc2cnc(N3CCOCC3)nc2n1CCc1ccccc1`: the Potency result is “inactive”.

Turning to `Cc1ccccc1-c1cc(N(C)C)ncn1`, the Potency entry was “inactive”.

Consider `CCNc1ncc2ncc(=O)n(C3CC3)c2n1`, for which the Potency entry was “inactive”.

As for `COCCn1c(=O)c(-c2cc(F)cc(F)c2)nc2cnc(N3CCOCC3)nc21`, the Potency entry is “inactive”.

As for `O=c1c(-c2ccc(F)cc2)nc2cnc(N3CCNCC3)nc2n1Cc1ccc(F)cc1`, the Potency entry was “inactive”.

As for `COc1ncc2nc(-c3ccc(F)cc3)c(=O)n(C3CC3)c2n1`, the Potency entry is “inactive”.

As to `COc1ccc(-n2c(=O)c(-c3cccs3)nc3cnc(N(C)C)nc32)cc1`, the Potency entry is “inactive”.

On to `Fc1ccc(Nc2ncncc2-c2ccccc2C(F)(F)F)cc1`, for which the Potency result is “inactive”.

Regarding `CN(C)c1ncnc2ccc(-c3cccnc3)cc12`, the Potency result is “inactive”.

`Cc1noc(C)c1-c1ccc2ncnc(N(C)C)c2c1`: the Potency result is “inactive”.

Take `Cn1c(=O)c(-c2ccc(Cl)cc2)nc2cnc(Nc3ccccc3)nc21`: the Potency result is “inactive”.

On to `CN1CCN(c2ncc3nc(-c4ccc(Cl)cc4)c(=O)n(Cc4cccs4)c3n2)CC1`, for which the Potency result is “inactive”.

For `CN1CCN(c2cc(-c3ccoc3)ncn2)CC1`, the Potency result is “inactive”.

As for `COCCNc1nc(-c2ccccc2OC)nc2ccccc12`, the Potency result is “inactive”.

`CN(Cc1ccco1)c1ncncc1-c1cccc(C#N)c1`: the Potency entry was “inactive”.

As to `Cc1nc2cnc(N3CCN(C)CC3)nc2n(CCC#N)c1=O`, the Potency result is “inactive”.

On to `COc1ccc(Oc2ncc3nc(C)c(=O)n(Cc4cccc(OC)c4)c3n2)cc1`, for which the Potency result was “inactive”.

Regarding `COCCn1c(=O)c(-c2ccc(Cl)cc2)nc2cnc(Oc3cccc(Cl)c3)nc21`, the Potency entry is “inactive”.
